Data published in PubChem BioAssay (Tox21).
Records with an inconclusive call do not appear. Unmarked numbers belong to inactive results. Activity calls are given as the source filed them. Calls come from the whole dose curve; as a rule, active = well fitted cell-killing curve with a large enough effect in the repeat runs; inconclusive = weak or mixed curves, or effect the other way; inactive = flat fitted curve, though single readings scatter.

Experiment: qHTS assay to identify small molecule agonists of the TGF-beta/Smad signaling pathway - cell viability counter screen (AID 1346829); note: top concentration of the series differs between compounds; nearly all actives have a fitted effect of over 45% in size
Conditions: SBE-bla HEK293T viability, CellTiter-Glo luminescence, 5 h; series mostly up to 76.8 µM
Source text: National Center for Advancing Translational Sciences [NCATS]
NIH Chemical Genomics Center [NCGC]
U.S. Environmental Protection Agency [EPA]
National Institutes of Environmental Health Sciences [NIEHS]
National Toxicology Program [NTP]
U.S. Food and Drug Administration [FDA]
Transforming growth factor beta (TGF-beta) superfamily consists of a large number of structurally related dimeric proteins that act as hormones or local mediators in regulating a wide range of biological functions. This superfamily includes TGF-betas themselves, the bone morphogenetic proteins (BMPs) and the activins. These ligands induce oligomerization of serine/threonine receptor kinases and phosphorylate the cytoplasmic signaling molecules of Smad protein family. CellSensor SBE-bla HEK 293T cell line (Life Technologies, Carlsbad, CA), responsive to TGF-beta was used to screen Tox21 10K compound library for identification of agonists/antagonists of the Smad signaling pathway. This cell line contains a beta-lactamase reporter gene under control of the Smad binding element (SBE) stably integrated into HEK 293T cells. Also cytotoxicity of the compounds was tested in parallel by measuring the cell viability using CellTiter-Glo assay system in the same wells.
Tox21 Assay Protocol Summary:
SBE-bla HEK 293T cells were dispensed at 4,000/well in 6 uL of assay medium into black wall/clear-bottom 1536-well plates using a Multidrop Combi (ThermoFisher Scientific, Waltham, MA) dispenser. After the assay plates were incubated at 37 C and 5% CO2 for an overnight, 23 nL of compounds dissolved in DMSO, positive controls or DMSO only was transferred to the assay plate by a Pintool station (Kalypsys, San Diego, CA). The assay plates were incubated at 37 C and 5% CO2 for 5 hr. One uL of LiveBLAzer B/G FRET substrate (Life Technologies) was added using a Flying Reagent Dispenser (FRD, Aurora Discovery, San Diego, CA) and the plates were incubated at room temperature for 2 hr. Fluorescence intensity (405 nm excitation, 460 nm and 530 nm emissions) was measured using an Envision plate reader (PerkinElmer, Shelton, CT). For cytotoxicity read, 4 uL of CellTiter-Glo reagent (Promega Corporation, Madison, WI) was added to each well of the assay plates using FRD. After 30min incubation at room temperature, the luminescence intensity was measured using ViewLux plate reader (PerkinElmer).
% is set by controls: 0 for no effect and ±100 for the full control effect.

SMILES	outcome	activity change, negative = cytotoxicity
CCC(C(=O)NC(=O)NC(C)=O)c1ccccc1 (stereo not given)	inactive	
CN(C)CCCN(C)CCCN(C)C	inactive	
CC(=O)N[C@H]1[C@H]([C@H](O)[C@H](O)CO)OC(C(=O)O)=C[C@@H]1N=C(N)N	inactive	
CN(C)CCCCCCN(C)C	inactive	
CCCn1cc[n+](C)c1C	inactive	
C=CCCCCCCCCC(=O)OCC	inactive	
CCCCCC(=O)OCCc1ccccc1	inactive	
Cc1cccc(C)c1NC(=O)CC12CCCN1CCC2	inactive	
C[N+]1(C)[C@@H]2CC(OC(=O)[C@H](CO)c3ccccc3)C[C@H]1[C@@H]1O[C@@H]12 (stereo not given in full)	inactive	
C1CCC2(CCCCO2)OC1	inactive	
CNC(=O)Nc1ccc(Cl)c(Cl)c1	inactive	
OCCCCCO	inactive	
CCCCCCCCCCCCCCC(=O)O	inactive	
Cc1coc2ccccc2c1=O	inactive	
O=C(O)Cc1csc(-c2ccc(Cl)cc2)n1	inactive	
CCN1C=CN(C)C1C (stereo not given)	inactive	
CN1[C@@H]2CC[C@H]1CC(OC(=O)C(O)c1ccccc1)C2 (stereo not given in full)	inactive	
CC(CC=O)CC(C)(C)C (stereo not given)	inactive	
CCC(=O)OCc1ccccc1	inactive	
c1ccc2sc(SN3CCOCC3)nc2c1	inactive	

SMILES	outcome	activity change, negative = cytotoxicity
Cc1c(N)c(=O)n(-c2ccccc2)n1C	inactive	
CC(C)[C@H]1CC[C@@H](C)CC1=O	inactive	
CC(C)(C)OC(=O)c1cccc(N)c1	inactive	
CC(C)(C)c1ccc(-c2ccc(C(C)(C)C)cc2)cc1	inactive	
C=CC(C)(CCC=C(C)C)OC(=O)CC (stereo not given)	inactive	
CC(C)(C#N)Nc1nc(Cl)nc(NC2CC2)n1	inactive	
CN1CCC(=C2c3ccccc3CCc3cccnc32)CC1	inactive	
c1coc(CNc2ncnc3nc[nH]c23)c1	inactive	
C=CC(=O)OCCCl	inactive	
CC(C)c1ccc2ncccc2c1	inactive	
CN(C)CCN(C)CCN(C)C	inactive	
CCOC(=O)C(=O)CCCCCCl	inactive	
CCCc1nn(C)c2c(=O)[nH]c(-c3cc(S(=O)(=O)N4CCN(C)CC4)ccc3OCC)nc12	inactive	
CO[Si](C)(OC)c1ccccc1	inactive	
CCOc1ccccc1OCC	inactive	
CCCCc1ccc2c(n1)[C@@H](c1ccc(OC)cc1C[C@H](C)C(=O)O)[C@H](C(=O)O)[C@H]2c1ccc2c(c1)OCO2	inactive	
CCCCCCCCCCOc1cc2c(=O)c(C(=O)OCC)c[nH]c2cc1OCC		0.83% [at 6.97 µM]
CCCCCCCCCCCCSC	inactive	
CO[C@@]1(NC(=O)C(C(=O)O)c2ccc(O)cc2)C(=O)N2C(C(=O)O)=C(CSc3nnnn3C)CO[C@@H]21 (stereo not given in full)	inactive	
O=CN(CCO)CCO	inactive	
